# Measured values from article PMC7862700, “An all-to-all approach to the identification of sequence-specific readers for epigenetic DNA modifications on cytosine”.
# How the values were obtained:
# Test in all cases: DAPPL (digital affinity profiling via proximity ligation, sequencing); 10 mM Tris-HCl pH 7.5, 50 mM NaCl, 1 mM DTT, 4% glycerol, room temperature, 30 min; GST-TFs on glutathione beads, 16-mer random dsDNA library, 0.1% formaldehyde crosslink after washing; high values mean tight binding
# FLI1 = molecular target: T1, FLI1 (Homo sapiens, UniProt Q01543 1-452); conditions: protein: recombinant; tags: N-terminal GST; dsDNA, one strand shown
# T1 sequence: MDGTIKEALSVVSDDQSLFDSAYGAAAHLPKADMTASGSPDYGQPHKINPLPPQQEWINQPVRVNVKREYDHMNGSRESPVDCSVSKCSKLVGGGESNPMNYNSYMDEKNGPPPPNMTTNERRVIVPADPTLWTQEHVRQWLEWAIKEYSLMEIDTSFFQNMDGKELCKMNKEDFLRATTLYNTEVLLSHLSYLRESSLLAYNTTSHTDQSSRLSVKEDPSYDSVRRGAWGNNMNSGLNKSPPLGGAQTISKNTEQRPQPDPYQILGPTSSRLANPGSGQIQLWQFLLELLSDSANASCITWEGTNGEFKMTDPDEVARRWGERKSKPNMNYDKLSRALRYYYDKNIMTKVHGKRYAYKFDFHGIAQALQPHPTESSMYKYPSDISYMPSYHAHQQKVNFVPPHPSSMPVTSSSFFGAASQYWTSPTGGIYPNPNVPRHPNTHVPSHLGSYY
# Procedure, shortened: (§1)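 After expression in yeast as GST fusions, human transcription factors were bound to glutathione beads, DNA-barcoded and mixed with a tag-only sample. The pools were incubated with 200 nmole of a 16-mer random double-stranded DNA library in Tris/NaCl/DTT/glycerol buffer (30 min, room temperature), washed and crosslinked with 0.1% formaldehyde. Proximity ligation with BsaI/T4 ligase ran for 1 h at 37 °C, before PCR amplification and sequencing on an Illumina NextSeq500. Binding signal is a hexamer's read frequency for a factor divided by its frequency for the tag-only sample.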
# ELK1 = molecular target: T2, ELK1 (Homo sapiens, UniProt P19419 1-428); conditions: protein: recombinant; tags: N-terminal GST; dsDNA, one strand shown
# T2 sequence: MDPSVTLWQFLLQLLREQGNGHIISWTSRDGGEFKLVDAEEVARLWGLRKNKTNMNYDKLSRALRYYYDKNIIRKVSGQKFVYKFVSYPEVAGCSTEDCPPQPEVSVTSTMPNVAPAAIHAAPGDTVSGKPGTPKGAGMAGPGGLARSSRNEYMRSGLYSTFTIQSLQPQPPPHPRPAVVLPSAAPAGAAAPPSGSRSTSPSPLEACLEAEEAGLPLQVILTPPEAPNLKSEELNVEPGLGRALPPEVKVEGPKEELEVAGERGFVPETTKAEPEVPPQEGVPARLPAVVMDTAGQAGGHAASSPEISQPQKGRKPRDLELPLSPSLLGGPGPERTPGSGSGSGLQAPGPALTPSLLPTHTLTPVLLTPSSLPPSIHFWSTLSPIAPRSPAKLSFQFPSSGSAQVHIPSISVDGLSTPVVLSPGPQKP
# Procedure, shortened: as §1
# GABPA = molecular target: T3, GABPA (Homo sapiens, UniProt Q06546 1-454); conditions: protein: recombinant; tags: N-terminal GST; dsDNA, one strand shown
# T3 sequence: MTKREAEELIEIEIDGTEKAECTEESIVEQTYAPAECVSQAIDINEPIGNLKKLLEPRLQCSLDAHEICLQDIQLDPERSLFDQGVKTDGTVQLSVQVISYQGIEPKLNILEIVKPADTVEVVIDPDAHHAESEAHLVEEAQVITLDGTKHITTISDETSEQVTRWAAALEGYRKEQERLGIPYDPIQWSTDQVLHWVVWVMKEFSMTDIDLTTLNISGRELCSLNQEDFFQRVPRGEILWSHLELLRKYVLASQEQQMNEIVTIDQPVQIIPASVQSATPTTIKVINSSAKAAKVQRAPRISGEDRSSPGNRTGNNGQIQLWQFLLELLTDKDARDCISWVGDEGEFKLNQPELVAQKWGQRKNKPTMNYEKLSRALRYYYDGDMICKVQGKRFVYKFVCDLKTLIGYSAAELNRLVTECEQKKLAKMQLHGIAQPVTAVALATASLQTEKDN
# Procedure, shortened: as §1
# ERG = molecular target: T4, ERG (Homo sapiens, UniProt P11308 1-479); conditions: protein: recombinant; tags: N-terminal GST; dsDNA, one strand shown
# T4 sequence: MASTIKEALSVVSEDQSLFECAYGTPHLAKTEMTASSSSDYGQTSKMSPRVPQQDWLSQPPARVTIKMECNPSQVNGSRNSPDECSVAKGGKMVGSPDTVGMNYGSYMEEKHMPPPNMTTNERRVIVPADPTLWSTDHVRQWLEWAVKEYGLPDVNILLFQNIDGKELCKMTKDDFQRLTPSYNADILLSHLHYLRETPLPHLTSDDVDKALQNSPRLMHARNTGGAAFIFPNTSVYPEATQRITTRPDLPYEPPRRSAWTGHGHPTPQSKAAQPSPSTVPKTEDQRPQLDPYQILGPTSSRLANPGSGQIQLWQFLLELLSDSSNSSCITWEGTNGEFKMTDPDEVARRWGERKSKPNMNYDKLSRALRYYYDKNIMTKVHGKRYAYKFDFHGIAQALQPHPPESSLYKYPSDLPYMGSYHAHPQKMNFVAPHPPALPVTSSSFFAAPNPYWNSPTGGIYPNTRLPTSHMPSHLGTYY
# Procedure, shortened: as §1
# ELF1 = ELF1 (Homo sapiens, UniProt P32519 1-619); conditions: protein: recombinant; tags: N-terminal GST; dsDNA, one strand shown
# ELF1, sequence (P32519 whole entry): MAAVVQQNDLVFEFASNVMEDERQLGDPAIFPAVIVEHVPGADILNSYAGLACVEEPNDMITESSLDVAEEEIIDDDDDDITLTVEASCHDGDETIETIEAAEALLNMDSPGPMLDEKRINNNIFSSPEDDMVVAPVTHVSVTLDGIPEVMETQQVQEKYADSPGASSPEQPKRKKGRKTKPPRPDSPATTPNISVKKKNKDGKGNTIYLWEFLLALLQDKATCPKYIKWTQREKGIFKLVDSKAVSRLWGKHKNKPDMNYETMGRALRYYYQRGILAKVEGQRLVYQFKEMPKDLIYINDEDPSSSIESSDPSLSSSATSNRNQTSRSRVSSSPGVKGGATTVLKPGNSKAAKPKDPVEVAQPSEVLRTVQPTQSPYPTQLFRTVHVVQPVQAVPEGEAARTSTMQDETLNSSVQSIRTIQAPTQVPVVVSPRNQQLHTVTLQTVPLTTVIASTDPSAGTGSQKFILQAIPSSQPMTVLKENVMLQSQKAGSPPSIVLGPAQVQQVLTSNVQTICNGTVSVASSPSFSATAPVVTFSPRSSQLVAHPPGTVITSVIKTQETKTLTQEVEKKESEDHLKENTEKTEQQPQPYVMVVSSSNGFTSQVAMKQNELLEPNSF
# Procedure, shortened: as §1
# EHF = molecular target: T5, EHF (Homo sapiens, UniProt Q9NZC4 1-300); conditions: protein: recombinant; tags: N-terminal GST; dsDNA, one strand shown
# T5 sequence: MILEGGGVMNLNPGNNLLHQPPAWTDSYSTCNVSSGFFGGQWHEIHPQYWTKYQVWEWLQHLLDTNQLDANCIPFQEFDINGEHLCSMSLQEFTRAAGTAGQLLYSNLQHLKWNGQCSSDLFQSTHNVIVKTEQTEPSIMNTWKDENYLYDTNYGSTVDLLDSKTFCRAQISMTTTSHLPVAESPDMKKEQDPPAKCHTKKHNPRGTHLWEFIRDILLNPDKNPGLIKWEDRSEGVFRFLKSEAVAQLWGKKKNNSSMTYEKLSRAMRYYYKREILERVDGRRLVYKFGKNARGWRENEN
# Procedure, shortened: as §1
# SPI1 = SPI1 (Homo sapiens, UniProt P17947 1-270); conditions: protein: recombinant; tags: N-terminal GST; dsDNA, one strand shown
# Procedure, shortened: as §1
# SPIB = SPIB (Homo sapiens, UniProt Q01892 1-262); conditions: protein: recombinant; tags: N-terminal GST; dsDNA, one strand shown
# SPIB, sequence (Q01892 whole entry): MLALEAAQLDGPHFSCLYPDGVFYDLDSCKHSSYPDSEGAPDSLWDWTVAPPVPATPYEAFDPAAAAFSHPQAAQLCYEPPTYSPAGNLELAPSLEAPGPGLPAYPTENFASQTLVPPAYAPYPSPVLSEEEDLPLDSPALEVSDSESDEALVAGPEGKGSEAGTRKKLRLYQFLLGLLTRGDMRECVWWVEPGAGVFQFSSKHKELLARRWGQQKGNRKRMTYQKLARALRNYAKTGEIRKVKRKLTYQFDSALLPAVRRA
# Procedure, shortened: as §1
# ELK3 = molecular target: T6, ELK3 (Homo sapiens, UniProt P41970 1-407); conditions: protein: recombinant; tags: N-terminal GST; dsDNA, one strand shown
# T6 sequence: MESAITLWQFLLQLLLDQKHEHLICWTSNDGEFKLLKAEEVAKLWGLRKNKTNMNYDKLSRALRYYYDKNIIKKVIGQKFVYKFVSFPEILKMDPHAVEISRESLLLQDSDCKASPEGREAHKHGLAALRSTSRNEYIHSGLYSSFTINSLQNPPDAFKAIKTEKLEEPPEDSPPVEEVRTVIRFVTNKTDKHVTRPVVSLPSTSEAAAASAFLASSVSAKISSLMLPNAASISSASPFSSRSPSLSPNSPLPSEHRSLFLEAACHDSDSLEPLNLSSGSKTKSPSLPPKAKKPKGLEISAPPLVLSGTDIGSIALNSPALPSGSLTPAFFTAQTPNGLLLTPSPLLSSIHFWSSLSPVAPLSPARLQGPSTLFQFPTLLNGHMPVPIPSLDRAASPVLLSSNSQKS
# Procedure, shortened: as §1
# FEV = molecular target: T7, FEV (Homo sapiens, UniProt Q99581 1-238); conditions: protein: recombinant; tags: N-terminal GST; dsDNA, one strand shown
# T7 sequence: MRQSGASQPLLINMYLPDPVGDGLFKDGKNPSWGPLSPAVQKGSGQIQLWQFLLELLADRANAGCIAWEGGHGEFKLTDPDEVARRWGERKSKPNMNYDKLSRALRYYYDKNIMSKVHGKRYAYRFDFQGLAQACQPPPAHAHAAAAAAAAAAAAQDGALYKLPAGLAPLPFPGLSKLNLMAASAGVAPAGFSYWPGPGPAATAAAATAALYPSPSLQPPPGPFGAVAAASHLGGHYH
# Procedure, shortened: as §1
# ETV5 = ETV5 (Homo sapiens, UniProt P41161 1-510); conditions: protein: recombinant; tags: N-terminal GST; dsDNA, one strand shown
# ETV5, sequence (P41161 whole entry): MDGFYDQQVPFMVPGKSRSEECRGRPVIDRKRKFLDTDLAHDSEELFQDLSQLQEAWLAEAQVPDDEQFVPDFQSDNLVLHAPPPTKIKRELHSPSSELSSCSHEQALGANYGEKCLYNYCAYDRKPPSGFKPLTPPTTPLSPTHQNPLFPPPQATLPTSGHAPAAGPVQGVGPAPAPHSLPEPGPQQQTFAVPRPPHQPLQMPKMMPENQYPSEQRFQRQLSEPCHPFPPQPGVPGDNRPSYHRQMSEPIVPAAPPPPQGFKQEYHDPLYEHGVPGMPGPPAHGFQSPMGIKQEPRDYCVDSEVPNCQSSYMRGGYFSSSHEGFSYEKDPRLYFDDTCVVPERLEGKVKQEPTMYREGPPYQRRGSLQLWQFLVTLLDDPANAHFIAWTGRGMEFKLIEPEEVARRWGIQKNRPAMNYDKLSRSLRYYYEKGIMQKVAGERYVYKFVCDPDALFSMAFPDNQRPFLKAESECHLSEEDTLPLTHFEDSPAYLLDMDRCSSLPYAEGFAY
# Procedure, shortened: as §1
# HSF1 = HSF1 (Homo sapiens, UniProt Q00613 1-529); conditions: protein: recombinant; tags: N-terminal GST; chain copies: 3; dsDNA, one strand shown
# HSF1, sequence (Q00613 whole entry): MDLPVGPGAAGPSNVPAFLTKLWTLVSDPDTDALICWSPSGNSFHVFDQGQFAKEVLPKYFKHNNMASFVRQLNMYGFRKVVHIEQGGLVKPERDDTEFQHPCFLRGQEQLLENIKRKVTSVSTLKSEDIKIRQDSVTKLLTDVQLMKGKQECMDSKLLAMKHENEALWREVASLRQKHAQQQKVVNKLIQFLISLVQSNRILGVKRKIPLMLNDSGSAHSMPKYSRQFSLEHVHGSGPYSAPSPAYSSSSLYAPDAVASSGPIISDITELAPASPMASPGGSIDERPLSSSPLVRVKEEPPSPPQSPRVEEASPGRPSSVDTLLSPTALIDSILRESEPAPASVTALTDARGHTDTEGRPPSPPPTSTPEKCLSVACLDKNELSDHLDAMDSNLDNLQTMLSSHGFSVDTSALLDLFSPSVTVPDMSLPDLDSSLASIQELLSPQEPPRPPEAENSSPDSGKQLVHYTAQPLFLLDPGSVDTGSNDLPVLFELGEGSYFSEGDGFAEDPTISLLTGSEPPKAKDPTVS
# Procedure, shortened: as §1
# SPIC = molecular target: T8, SPIC (Homo sapiens, UniProt Q8N5J4 1-248); conditions: protein: recombinant; tags: N-terminal GST; dsDNA, one strand shown
# T8 sequence: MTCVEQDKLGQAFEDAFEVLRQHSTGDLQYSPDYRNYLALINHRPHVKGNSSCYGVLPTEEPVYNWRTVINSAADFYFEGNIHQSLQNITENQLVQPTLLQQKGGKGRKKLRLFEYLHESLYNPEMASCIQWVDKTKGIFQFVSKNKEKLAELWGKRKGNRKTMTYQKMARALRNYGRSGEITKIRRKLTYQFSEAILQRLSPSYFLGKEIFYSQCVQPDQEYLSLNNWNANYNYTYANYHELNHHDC
# Procedure, shortened: as §1
# ELF4 = ELF4 (Homo sapiens, UniProt Q99607 1-663); conditions: protein: recombinant; tags: N-terminal GST; dsDNA, one strand shown
# ELF4, sequence (Q99607 whole entry): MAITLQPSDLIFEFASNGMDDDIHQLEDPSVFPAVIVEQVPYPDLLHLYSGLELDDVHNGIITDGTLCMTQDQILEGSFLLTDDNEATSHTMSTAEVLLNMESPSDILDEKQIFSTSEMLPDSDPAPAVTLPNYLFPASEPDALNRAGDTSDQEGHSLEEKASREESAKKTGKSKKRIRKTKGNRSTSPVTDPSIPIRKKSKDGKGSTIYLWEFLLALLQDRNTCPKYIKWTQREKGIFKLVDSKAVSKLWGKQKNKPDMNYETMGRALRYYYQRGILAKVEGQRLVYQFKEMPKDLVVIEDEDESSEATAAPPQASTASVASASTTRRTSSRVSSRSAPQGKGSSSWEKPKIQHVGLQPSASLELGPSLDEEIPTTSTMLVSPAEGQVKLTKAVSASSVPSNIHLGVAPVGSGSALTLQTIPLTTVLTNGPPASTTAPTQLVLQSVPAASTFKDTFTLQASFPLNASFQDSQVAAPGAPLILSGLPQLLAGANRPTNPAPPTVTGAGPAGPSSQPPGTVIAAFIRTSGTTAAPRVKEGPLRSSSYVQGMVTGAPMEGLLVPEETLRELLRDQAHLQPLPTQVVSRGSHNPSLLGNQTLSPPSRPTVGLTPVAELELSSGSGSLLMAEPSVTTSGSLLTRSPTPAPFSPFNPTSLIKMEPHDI
# Procedure, shortened: as §1
# ELK4 = molecular target: T9, ELK4 (Homo sapiens, UniProt P28324-2 1-405); conditions: protein: recombinant; tags: N-terminal GST; dsDNA, one strand shown
# T9 sequence: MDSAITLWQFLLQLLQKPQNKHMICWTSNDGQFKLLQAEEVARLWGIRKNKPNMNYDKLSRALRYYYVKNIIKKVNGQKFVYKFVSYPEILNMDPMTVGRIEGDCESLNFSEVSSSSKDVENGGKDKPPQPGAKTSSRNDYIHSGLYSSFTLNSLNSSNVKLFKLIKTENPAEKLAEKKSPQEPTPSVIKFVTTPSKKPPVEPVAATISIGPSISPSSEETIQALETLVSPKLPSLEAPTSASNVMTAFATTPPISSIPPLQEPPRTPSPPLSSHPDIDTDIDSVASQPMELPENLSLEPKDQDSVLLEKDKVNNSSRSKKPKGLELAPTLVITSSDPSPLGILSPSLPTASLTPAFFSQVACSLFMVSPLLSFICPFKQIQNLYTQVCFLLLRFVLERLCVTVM
# Procedure, shortened: as §1
# ETV2 = molecular target: T10, ETV2 (Homo sapiens, UniProt O00321 1-342); conditions: protein: recombinant; tags: N-terminal GST; dsDNA, one strand shown
# T10 sequence: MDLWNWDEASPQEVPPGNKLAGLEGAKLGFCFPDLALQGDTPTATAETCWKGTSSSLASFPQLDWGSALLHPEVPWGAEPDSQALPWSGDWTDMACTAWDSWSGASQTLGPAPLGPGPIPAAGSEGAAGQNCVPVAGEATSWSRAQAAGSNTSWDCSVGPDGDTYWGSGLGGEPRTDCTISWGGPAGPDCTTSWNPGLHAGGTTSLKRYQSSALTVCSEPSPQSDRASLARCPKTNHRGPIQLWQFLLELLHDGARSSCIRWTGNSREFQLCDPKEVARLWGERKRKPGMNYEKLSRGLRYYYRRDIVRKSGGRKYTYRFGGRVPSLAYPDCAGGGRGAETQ
# Procedure, shortened: as §1
# ELF3 = molecular target: T11, ELF3 (Homo sapiens, UniProt P78545 1-371); conditions: protein: recombinant; tags: N-terminal GST; dsDNA, one strand shown
# T11 sequence: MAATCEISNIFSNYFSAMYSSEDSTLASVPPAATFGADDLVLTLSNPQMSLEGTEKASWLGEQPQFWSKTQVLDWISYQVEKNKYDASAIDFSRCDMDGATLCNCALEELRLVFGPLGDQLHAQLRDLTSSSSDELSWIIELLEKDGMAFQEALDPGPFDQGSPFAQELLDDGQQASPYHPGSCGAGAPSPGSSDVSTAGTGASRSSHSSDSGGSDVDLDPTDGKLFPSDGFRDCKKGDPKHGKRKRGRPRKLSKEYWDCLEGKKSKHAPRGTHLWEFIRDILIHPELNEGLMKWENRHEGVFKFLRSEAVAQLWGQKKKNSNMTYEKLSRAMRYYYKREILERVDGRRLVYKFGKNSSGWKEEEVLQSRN
# Procedure, shortened: as §1
# CRX = CRX (Homo sapiens, UniProt O43186 1-299); conditions: protein: recombinant; tags: N-terminal GST; dsDNA, one strand shown
# CRX, sequence (O43186 whole entry): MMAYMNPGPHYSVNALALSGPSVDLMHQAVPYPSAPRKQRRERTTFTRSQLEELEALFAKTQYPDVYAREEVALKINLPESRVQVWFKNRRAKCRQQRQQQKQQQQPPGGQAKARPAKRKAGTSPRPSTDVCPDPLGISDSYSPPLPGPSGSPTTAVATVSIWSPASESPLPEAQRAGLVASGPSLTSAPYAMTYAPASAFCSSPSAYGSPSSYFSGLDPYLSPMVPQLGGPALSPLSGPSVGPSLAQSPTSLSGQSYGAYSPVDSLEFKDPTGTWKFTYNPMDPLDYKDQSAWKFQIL
# Procedure, shortened: as §1
# ETV1 = ETV1 (Homo sapiens, UniProt P50549 1-477); conditions: protein: recombinant; tags: N-terminal GST; dsDNA, one strand shown
# ETV1, sequence (P50549 whole entry): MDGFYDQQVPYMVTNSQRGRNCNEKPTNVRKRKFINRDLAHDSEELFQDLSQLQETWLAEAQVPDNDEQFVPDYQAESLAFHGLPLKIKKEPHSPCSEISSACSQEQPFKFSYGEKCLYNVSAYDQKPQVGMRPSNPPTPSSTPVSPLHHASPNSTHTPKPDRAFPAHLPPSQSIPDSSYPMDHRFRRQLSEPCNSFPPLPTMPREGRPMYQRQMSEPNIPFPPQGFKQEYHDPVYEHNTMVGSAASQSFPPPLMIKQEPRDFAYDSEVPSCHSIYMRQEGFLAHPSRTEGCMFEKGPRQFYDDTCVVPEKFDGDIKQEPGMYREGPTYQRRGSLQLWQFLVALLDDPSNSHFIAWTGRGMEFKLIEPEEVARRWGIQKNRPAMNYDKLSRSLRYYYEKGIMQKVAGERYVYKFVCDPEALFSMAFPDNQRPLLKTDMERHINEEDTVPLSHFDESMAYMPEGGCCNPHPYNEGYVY
# Procedure, shortened: as §1
sequence,measurement,setting,value
TCCACT,binding signal,FLI1,"1.47 fold enrichment (6-mer frequency, TF over GST control)"
same,binding signal,ELK1,"1.52 fold enrichment (6-mer frequency, TF over GST control)"
same,binding signal,GABPA,"1.51 fold enrichment (6-mer frequency, TF over GST control)"
same,binding signal,ERG,"1.54 fold enrichment (6-mer frequency, TF over GST control)"
same,binding signal,ELF1,"1.5 fold enrichment (6-mer frequency, TF over GST control)"
same,binding signal,EHF,"1.36 fold enrichment (6-mer frequency, TF over GST control)"
same,binding signal,SPI1,"1.5 fold enrichment (6-mer frequency, TF over GST control)"
same,binding signal,SPIB,"1.39 fold enrichment (6-mer frequency, TF over GST control)"
same,binding signal,ELK3,"1.49 fold enrichment (6-mer frequency, TF over GST control)"
same,binding signal,FEV,"1.54 fold enrichment (6-mer frequency, TF over GST control)"
same,binding signal,ETV5,"1.49 fold enrichment (6-mer frequency, TF over GST control)"
same,binding signal,HSF1,"1.47 fold enrichment (6-mer frequency, TF over GST control)"
same,binding signal,SPIC,"1.4 fold enrichment (6-mer frequency, TF over GST control)"
same,binding signal,ELF4,"1.51 fold enrichment (6-mer frequency, TF over GST control)"
same,binding signal,ELK4,"1.49 fold enrichment (6-mer frequency, TF over GST control)"
same,binding signal,ETV2,"1.48 fold enrichment (6-mer frequency, TF over GST control)"
same,binding signal,ELF3,"1.25 fold enrichment (6-mer frequency, TF over GST control)"
same,binding signal,CRX,"1.33 fold enrichment (6-mer frequency, TF over GST control)"
same,binding signal,ETV1,"1.41 fold enrichment (6-mer frequency, TF over GST control)"
